Source: PubChem BioAssay AID744 (University of Pittsburgh Molecular Library Screening Center, 2007)
The list shows a part of the results.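 How the source made its calls: active means inhibition at or above 50% in each of two repeat confirmation tests; inconclusive means one repeat below 50% inhibition, the other above; inactive means both repeats at or below 50% inhibition.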

target: Serine/threonine-protein kinase PLK1 (Homo sapiens) (UniProt P53350); assay: PLK1 kinase activity inhibitors, confirmation, biochemical, TR-FRET, duplicate runs (AID 744); conditions: recombinant PLK1 kinase, TR-FRET peptide phosphorylation; at 10 µM; active compounds read high;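 further: 0% = DMSO max control and 100% = H-89 kinase-blocked min control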
Sequence (P53350 whole entry, looked up): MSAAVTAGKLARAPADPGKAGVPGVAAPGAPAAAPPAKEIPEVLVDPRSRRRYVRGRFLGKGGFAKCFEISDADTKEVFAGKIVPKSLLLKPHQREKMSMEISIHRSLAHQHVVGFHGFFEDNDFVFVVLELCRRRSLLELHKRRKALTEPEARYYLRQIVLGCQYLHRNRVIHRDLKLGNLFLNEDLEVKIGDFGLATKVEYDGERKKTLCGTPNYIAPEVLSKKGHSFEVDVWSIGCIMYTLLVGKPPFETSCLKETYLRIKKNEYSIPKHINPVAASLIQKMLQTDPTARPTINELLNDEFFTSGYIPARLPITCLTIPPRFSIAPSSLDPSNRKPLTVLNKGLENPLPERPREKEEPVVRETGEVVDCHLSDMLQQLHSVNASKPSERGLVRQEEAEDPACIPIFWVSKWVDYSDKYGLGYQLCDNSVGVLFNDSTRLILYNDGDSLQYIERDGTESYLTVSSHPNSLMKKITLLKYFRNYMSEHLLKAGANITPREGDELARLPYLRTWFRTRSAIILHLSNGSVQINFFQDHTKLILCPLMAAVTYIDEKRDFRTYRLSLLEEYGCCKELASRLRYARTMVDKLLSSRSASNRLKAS

inhibition, inactive:
O=C(Nc1cccc(F)c1)c1ccc(S(=O)(=O)N2CCCC2)cc1 -12.1%
CC1CSc2nnc(CCc3ccccc3)n21 (stereo unspecified) -11.1%
CC1CN(c2cc(=O)n(Cc3ccc(F)cc3)c(=O)[nH]2)CC(C)O1 (stereo unspecified) -5.99%
Cc1ccnc(N2C(=O)c3ccccc3C2Nc2ccc3c(c2)OCCO3)c1 (stereo unspecified) -3.64%
C[N+]1(CCNC(=O)/C=N/O)CCCCC1 -0.685%
COc1ccc(-c2nc(CS(=O)CC(=O)NCc3cccnc3)c(C)o2)cc1OC (stereo unspecified) -2.97%
